From the supplement of paper PMC6555819

Experiments:
Experiment in all cases: PBM binding z-score (relative to random genomic background probes); higher = stronger binding; sequences stand for … in GC…GCGATTGACAGCGTAGAATGAAGG
[1] = system: FXR:RXRa (NR concentration 270 nM, RXRa partner concentration 90 nM)
Procedure, shortened: (§1)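 For binding z-scores, the reference was random background probes on custom Agilent 4×180K protein-binding microarrays. These arrays were incubated 1 h with ligand-free nuclear receptor dimers in PBS pH 7.4, 2% milk, 0.02% Triton X-100, 1 mM DTT, 0.2 mg/mL BSA and 0.4 mg/ml salmon testes DNA. Fluorescence was scanned after antibody detection of each partner (one per run) and regression-normalized.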

[2] = system: LXRa:RXRa (NR concentration 270 nM, RXRa partner concentration 90 nM)
Procedure, shortened: as §1

[3] = system: LXRa homodimer (NR concentration 270 nM)
Procedure, shortened: as §1

[4] = system: LXRb:RXRa (NR concentration 270 nM, RXRa partner concentration 90 nM)
Procedure, shortened: as §1

[5] = system: LXRb homodimer (NR concentration 270 nM)
Procedure, shortened: as §1

[6] = system: PPARa:RXRa (NR concentration 270 nM, RXRa partner concentration 90 nM)
Procedure, shortened: as §1

[7] = system: PPARg:RXRa (NR concentration 180 nM, RXRa partner concentration 90 nM)
Procedure, shortened: as §1

[8] = system: PPARg:RXRa 270nM:90nM, anti-RXR (NR concentration 270 nM, RXRa partner concentration 90 nM)
Procedure, shortened: as §1

[9] = system: PPARg:RXRa 30nM:10nM, anti-RXR (NR concentration 30 nM, RXRa partner concentration 10 nM)
Procedure, shortened: as §1

[10] = system: PPARg:RXRa 90nM:30nM, anti-RXR (NR concentration 90 nM, RXRa partner concentration 30 nM)
Procedure, shortened: as §1

[11] = system: PPARg:RXRa DBDmut IVT, anti-RXR (DBD mutation: RXRa K156A/R161A, NR concentration 270 nM, RXRa partner concentration 90 nM)
Procedure, shortened: as §1

[12] = system: PPARg:RXRa IVT, anti-PPARg (NR concentration 270 nM, RXRa partner concentration 90 nM)
Procedure, shortened: as §1

[13] = system: PPARg DBDmut:RXRa IVT, anti-PPARg (DBD mutation: PPARg1 K132A/R137A, NR concentration 270 nM, RXRa partner concentration 90 nM)
Procedure, shortened: as §1

[14] = system: PPARg DBDmut IVT, anti-PPARg (DBD mutation: PPARg1 K132A/R137A, NR concentration 270 nM)
Procedure, shortened: as §1

[15] = system: PPARg homodimer (NR concentration 180 nM)
Procedure, shortened: as §1

[16] = system: PXR:RXRa (NR concentration 270 nM, RXRa partner concentration 90 nM)
Procedure, shortened: as §1

[17] = system: PXR homodimer (NR concentration 270 nM)
Procedure, shortened: as §1

[18] = system: RARa:RXR (NR concentration 270 nM, RXRa partner concentration 90 nM)
Procedure, shortened: as §1

[19] = system: RARa homodimer (NR concentration 270 nM)
Procedure, shortened: as §1

[20] = system: RARb:RXRa (NR concentration 270 nM, RXRa partner concentration 90 nM)
Procedure, shortened: as §1

Sequence	PBM binding z-score [1]	PBM binding z-score [2]	PBM binding z-score [3]	PBM binding z-score [4]	PBM binding z-score [5]	PBM binding z-score [6]	PBM binding z-score [7]	PBM binding z-score [8]	PBM binding z-score [9]	PBM binding z-score [10]	PBM binding z-score [11]	PBM binding z-score [12]	PBM binding z-score [13]	PBM binding z-score [14]	PBM binding z-score [15]	PBM binding z-score [16]	PBM binding z-score [17]	PBM binding z-score [18]	PBM binding z-score [19]	PBM binding z-score [20]
AGTCAAAGTTCACTAGGTATCGTAAGATTCAGCT	4.92	5.04	3.27	2.98	1.09	4.19	6.03	5.82	2.96	5.12	1.2	3.6	1.14	1.1	2.46	4.04	3.44	2.8	1.06	4.7
TAGCATAGGTCAGATCGGGCCAGTATACGCTATA	3.66	2.95	-0.198	2.08	-0.138	3.38	1.65	1.67	0.311	1.05	-0.136	0.798	-0.196	-0.529	0.679	2.5	-0.583	2.5	-0.285	3.37
TCTTGTAGATCAATAGAGGCTAAGAAAGTGCGCT	0.509	0.411	-0.573	0.151	-0.421	0.411	-0.238	0.977	2.4	1.84	1.51	0.473	0.414	0.266	0.0391	0.573	0.17	0.468	-0.133	0.203
CCTACTGGGCCAAGATCATTGATCAGTCAAAGCA	-0.667	-0.791	-0.405	-0.59	-1.07	0.131	0.378	0.483	-0.171	0.221	3.49	2.81	-0.235	-0.518	-0.385	-0.498	-0.795	-0.319	-0.424	-0.341
CCTACTGCGCCAAAGGTCATTGATTCCAATGCTC	5.29	5.64	5.34	5.07	1.91	5.47	6.88	7.67	6.56	7.79	1.68	3.77	5.21	1.61	3.34	5.66	2.58	5.78	2.4	4.61
TCTAGCAGGCCAGAGGGTCACTGAAGAGGTACGG	0.95	1.08	-0.818	1.01	-1.1	2.79	1.69	2.79	1.92	2.4	1.24	0.963	-0.7	-1.2	0.503	1.53	-0.448	2.29	-0.0509	2.34
TGAATGAGGTTATAAGGTCAGGGAACGTTGCAAA	5.12	4.24	0.615	3.38	0.153	5.17	5.07	5.43	2.33	4.46	2.58	4.37	1.54	1.21	2.82	4.17	0.241	5.68	0.814	3.88
TTACCAAGGTGAGCTGAGGTAGTTGATCCAACTC	-0.711	-0.48	-0.742	-0.743	-1.03	0.16	-0.149	-0.0423	-0.136	-0.391	0.816	1.21	0.143	-0.469	-1.15	0.018	-0.878	1.14	-0.894	0.883
CGTCAAAGTTCAACTAAGGTAACGTGAAGCACGC	7.3	6.43	4.57	3.84	1.83	5.09	4.91	5.8	2.35	4.5	0.871	2.2	0.717	0.859	3.36	5.76	4.5	4.34	2.47	5.26
TAGACTAGGTCATGCGGGCCAGTATAGTGTCGGC	3.22	2.34	0.304	1.15	0.173	3.96	5.48	4.65	2.34	3.95	5.86	6.59	1.88	2.4	0.793	1.06	-0.131	1.67	-0.228	3.55
CCTACTGGGCCATCAGGTCCTTGATATCAACGTT	-0.312	-0.421	-0.282	-0.452	-0.521	0.449	0.742	1.4	-0.0903	0.582	3.89	3.63	0.113	-0.684	0.311	-0.471	-0.404	-0.307	0.115	0.33
GCAGACAGGTGAAACGCAGGTATCTCAGGGTGGC	-0.22	-0.184	-0.68	-0.253	-1.19	0.544	0.481	0.0316	-0.675	-0.473	0.78	0.498	-0.724	-0.85	-0.577	-0.328	-0.634	0.112	-0.595	0.463
TAGCCCAGGTCATTGGGCCAGTATAGTACGCATC	4.84	3.77	0.677	2.25	-0.127	4.22	3.72	3.93	0.844	2.6	1.36	3.68	-0.318	-0.214	1.51	2.71	0.0159	3.06	-0.165	3.71
CGTCCAAGGTCGGAGAGGTCAGTGAATGCCGAGT	2.9	3.06	1.09	2.53	-0.761	3.1	0.524	2.01	0.133	1.16	0.725	1.17	-0.739	-1.35	1.93	4.6	7.89	3.59	1.21	3.76
